Source: PubChem BioAssay
AGP1 TOR yeast – yeast TOR pathway AGP1-GFP modulation; AID 2066; S. cerevisiae AGP1-GFP multiplex flow cytometry, 3 h; GFP as percent of DMSO wells; 320,000 tested, 0.02% active; GFP response vs DMSO, % at 10 µM;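 active means GFP response relative to DMSO above a set limit, near screen average plus 3 SD, cut at about 150% in these data; inconclusive means fewer than 70 cells counted for the yeast strain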;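 further: median GFP channel fluorescence of the gated AGP1 strain per well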
MEP2 TOR yeast – alters MEP2-GFP fluorescence in TOR pathway yeast screen; S. cerevisiae MEP2-GFP strain, flow cytometry GFP, 3 h; 100% = DMSO control level; GFP response vs DMSO, % at 10 µM; 330,000 tested, 0.51% active; AID 2016;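 active means GFP response versus DMSO above a set limit, roughly screen mean plus 3 SD, cut at about 180% in these data; inconclusive means fewer than 70 cells counted for a yeast strain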;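 further: median GFP fluorescence of the barcode-gated MEP2-GFP cells per well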
LAP4 TOR yeast – yeast TOR pathway LAP4-GFP modulation; GFP response vs DMSO, % at 10 µM; 320,000 tested, 0.34% active; S. cerevisiae LAP4-GFP multiplex, flow cytometry GFP, 3 h; median GFP as percent of DMSO wells;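 active means GFP response vs DMSO above a set limit, about the screen mean plus 3 SD, cut at about 150% in these data; inconclusive means under 70 cell events counted for the yeast strain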
CIT2-GFP yeast – yeast TOR pathway CIT2-GFP modulation | AID 2029 | GFP response vs DMSO, % at 10 µM | S. cerevisiae CIT2-GFP strain, flow cytometry, 3 h; 100 means same as DMSO wells | 320,000 tested, 0.065% active;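 active means GFP response relative to DMSO above a set limit, near the screen mean plus 3 SD, cut at about 150% in these data; inconclusive means Fewer than 70 cells measured for a yeast strain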;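 further: ratio of well median GFP fluorescence to mean of DMSO wells on the plate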
RPL19A-GFP yeast – yeast TOR pathway RPL19A-GFP modulation; AID 2025; percent response vs DMSO, % at 10 µM; S. cerevisiae RPL19A-GFP strain, flow cytometry, 3 h; active compounds read low; 330,000 tested, 0.3% active;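 active means percent response vs DMSO below 50%; inconclusive means fewer than 70 events counted for the yeast strain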;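 further: median channel GFP fluorescence of the barcoded RPL19A-GFP strain; lower means less RPL19A-GFP as with rapamycin TOR inhibition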
DSG3 Ab inh – inhibitors of pemphigus antibody binding to human desmoglein-3; P32926; binding (percent of control), % at 10 µM; AID 588358; 310,000 tested, 0.48% active; DSG3-coupled beads, scFv-anti-DSG3-GFP binding, flow cytometry; active compounds read low;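 active means binding more than 3 SD below its plate's average and above zero; inconclusive means below that plate limit but binding exactly zero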;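 further: hits lower antibody fragment binding to DSG3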
Target sequence (P32926 whole entry, looked up, the tested form may be a part): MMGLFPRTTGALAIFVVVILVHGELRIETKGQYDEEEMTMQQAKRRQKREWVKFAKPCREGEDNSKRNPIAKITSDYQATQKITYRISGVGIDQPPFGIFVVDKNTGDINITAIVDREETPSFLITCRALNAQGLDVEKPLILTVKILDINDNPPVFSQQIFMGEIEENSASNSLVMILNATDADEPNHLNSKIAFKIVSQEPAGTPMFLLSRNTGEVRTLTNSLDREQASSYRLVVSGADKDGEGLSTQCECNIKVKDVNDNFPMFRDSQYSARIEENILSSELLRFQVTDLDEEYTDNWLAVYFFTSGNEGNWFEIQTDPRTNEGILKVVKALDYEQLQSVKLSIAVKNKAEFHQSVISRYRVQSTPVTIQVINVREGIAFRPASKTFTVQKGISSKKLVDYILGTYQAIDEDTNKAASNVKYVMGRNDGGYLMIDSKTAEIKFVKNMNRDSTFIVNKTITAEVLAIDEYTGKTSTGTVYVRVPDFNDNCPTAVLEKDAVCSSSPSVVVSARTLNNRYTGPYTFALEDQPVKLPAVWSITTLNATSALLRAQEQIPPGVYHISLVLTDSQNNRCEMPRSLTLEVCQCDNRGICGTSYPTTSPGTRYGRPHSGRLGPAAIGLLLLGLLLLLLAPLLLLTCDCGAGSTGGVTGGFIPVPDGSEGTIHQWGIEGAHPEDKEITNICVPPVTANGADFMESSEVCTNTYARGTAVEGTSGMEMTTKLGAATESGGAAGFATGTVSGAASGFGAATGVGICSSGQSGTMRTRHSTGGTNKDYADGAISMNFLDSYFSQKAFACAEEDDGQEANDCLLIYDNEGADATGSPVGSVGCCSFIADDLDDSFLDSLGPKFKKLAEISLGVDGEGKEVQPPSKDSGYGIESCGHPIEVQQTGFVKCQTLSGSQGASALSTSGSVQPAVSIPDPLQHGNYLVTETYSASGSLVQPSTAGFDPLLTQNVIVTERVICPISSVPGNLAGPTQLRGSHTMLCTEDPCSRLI
Of the large screens only hits and unclear results are named; the others gave an inactive call; [ ] = dose if it differs, or a comment. A selection: hits, their analogues and other compounds. The true share with any hit is near 1.2%.

O=C(Nc1ccccc1NC(=O)c1ccco1)c1ccccc1	AGP1 TOR yeast inconclusive, MEP2 TOR yeast 495[may fluoresce violet], CIT2-GFP yeast inconclusive, RPL19A-GFP yeast 41[may fluoresce violet]
C/C(CC(=O)Nc1ccc(C)c(Cl)c1)=N\NC(=O)c1ccccn1	none
COc1ccc(S(=O)(=O)Nc2cc(S(=O)(=O)c3ccccc3)c(O)cc2C)cc1	none (no result: DSG3 Ab inh)
C/C(=N\NC(=O)CC#N)c1cc2ccc(O)cc2oc1=O	AGP1 TOR yeast inconclusive, MEP2 TOR yeast 200.8[may fluoresce violet], CIT2-GFP yeast inconclusive, RPL19A-GFP yeast 16.1[may fluoresce violet] (no result: DSG3 Ab inh)
CC(=O)Nc1ccc(OCc2ccc(S(=O)(=O)Cc3ccccc3)cc2)cc1	none
CCCCCCCCCCCC1N=C(N)NC(CCCO)=C1C(=O)OC (configuration not stated)	none (no result: AGP1 TOR yeast, MEP2 TOR yeast, LAP4 TOR yeast, CIT2-GFP yeast, RPL19A-GFP yeast)
N#C/C(=C\c1ccc(N2CCOCC2)o1)c1ccccc1	none
CSc1sc(C(=O)NCC2CC2)c(-c2cccs2)c1C#N	none
O=C(N/N=C/c1ccc(O)cc1)NC12CC3CC(CC(C3)C1)C2	AGP1 TOR yeast inconclusive, MEP2 TOR yeast 351[may fluoresce violet], CIT2-GFP yeast inconclusive, RPL19A-GFP yeast 39[may fluoresce violet]
C/C(=N\NC(=O)COc1ccccc1-c1ccccc1)c1cccnc1	none
Cc1cnccc1CN(C)C(=O)C1CCC(=O)N(Cc2ccccc2F)C1 (configuration not stated)	AGP1 TOR yeast inconclusive, CIT2-GFP yeast inconclusive, RPL19A-GFP yeast 32[may fluoresce violet], DSG3 Ab inh inconclusive
Cn1c(=O)c2c(nc(NCCOc3ccc(F)cc3)n2C)n(C)c1=O	DSG3 Ab inh 91
C/C(=N\NC(=O)c1nonc1N)c1cccs1	MEP2 TOR yeast 233
CCOc1cc2[nH]c(=O)n(CCCCCC(=O)NCc3ccco3)c(=O)c2cc1OCC	MEP2 TOR yeast 190[may fluoresce violet], CIT2-GFP yeast inconclusive
CCOc1c(Br)cc(C(=O)Nc2cccc(S(=O)(=O)N3CCOCC3)c2)cc1OC	none (no result: AGP1 TOR yeast, MEP2 TOR yeast, LAP4 TOR yeast, CIT2-GFP yeast, RPL19A-GFP yeast)
CCOC(=O)c1ccc2c(c1)sc(=NC(=O)c1ccco1)n2CCOC	none
CCN1CCN(C(=O)c2ccc(NS(=O)(=O)c3ccccc3)cc2)CC1	none (no result: AGP1 TOR yeast, MEP2 TOR yeast, LAP4 TOR yeast, CIT2-GFP yeast, RPL19A-GFP yeast)
Cc1ccc2nc(NC(=S)NC(=O)c3ccco3)sc2c1	AGP1 TOR yeast inconclusive, CIT2-GFP yeast inconclusive, RPL19A-GFP yeast 40[may fluoresce violet]
C/C(=N\Nc1nc2ccccc2nc1C)c1ccccc1O	DSG3 Ab inh 78
Cc1ccc(S(=O)(=O)N(CC(=O)Nc2cccnc2)c2ccccc2C)cc1	MEP2 TOR yeast 188
CC(Nc1nc(-c2ccc(F)cc2)cs1)c1nc2cc(Cl)c(Cl)cc2n1CCCO (configuration not stated)	DSG3 Ab inh 87
COc1cccc(C2C(C(=O)Nc3nc4ccccc4s3)=C(C)NC3=C2C(=O)CC(C)(C)C3)c1OC (configuration not stated)	none (no result: DSG3 Ab inh)
COc1ccc(C(=O)c2c[nH]c(C(=O)NCc3cccs3)c2)cc1	none
O=C(O)c1cn(-c2ccc(F)cc2)c2cc(Cl)c(F)cc2c1=O	none
COc1cccc(Sc2ccccc2/C=N/NC(N)=O)c1	DSG3 Ab inh 38
CC(=O)Nc1c2c(nn1-c1ccccc1)CS(=O)C2 (configuration not stated)	none
O=C(Nn1c(Cc2ccccc2)nc2ccccc2c1=O)c1c(O)c2cccc3c2n(c1=O)CCC3	none
Cn1c(=O)c2c(ncn2CCOc2ccc(F)cc2)n(C)c1=O	AGP1 TOR yeast inconclusive, MEP2 TOR yeast inconclusive, CIT2-GFP yeast inconclusive, RPL19A-GFP yeast 40[may fluoresce violet] (no result: DSG3 Ab inh)
CCN(CC)C(=O)Oc1ccc(Cl)c2cccnc12	none
Cc1ccc(NS(=O)(=O)c2ccc(N3C(=O)CCC3=O)cc2)cc1	none
Cc1cccc(-n2nc3c(c2NC(=O)c2ccco2)CS(=O)C3)c1C (configuration not stated)	none
COC(=O)c1ccc(C2C(C(=O)c3ccco3)=C(O)C(=O)N2CC2CCCO2)cc1 (configuration not stated)	none
O=C(NNC(=O)c1sccc1-n1cccc1)c1ccccc1	none
Cc1ccc(S(=O)(=O)c2nc(-c3ccc(F)cc3)oc2N2CCOCC2)cc1	none
COc1ccccc1NC(=S)N1CCC(c2nc3cc(C)c(C)cc3[nH]2)CC1	AGP1 TOR yeast inconclusive, MEP2 TOR yeast 300[may fluoresce violet], CIT2-GFP yeast inconclusive
O=C(CSc1nnc(-c2ccccc2)o1)c1ccc2c(c1)OCCO2	AGP1 TOR yeast inconclusive, MEP2 TOR yeast 297[may fluoresce violet], CIT2-GFP yeast inconclusive, DSG3 Ab inh inconclusive (no result: RPL19A-GFP yeast)
CC1CCCN(S(=O)(=O)c2cccc(-c3cn4cccnc4n3)c2)C1 (configuration not stated)	MEP2 TOR yeast 177.4[may fluoresce violet], CIT2-GFP yeast inconclusive (no result: AGP1 TOR yeast)
